TDP1 inh = qHTS Assay for Inhibitors of Tyrosyl-DNA Phosphodiesterase (TDP1); recombinant TDP1, AlphaScreen DNA substrate cleavage; Potency, µM (highest dose often 130 µM), inactives show at the top dose activity change, negative = inhibition, actives largely listed as inhibitors; actives 0.28% (n = 350,000); AID 485290, 2010; further: potency means the concentration at half of the fitted maximal effect; on the % scale 0 is the no-effect control and ±100 the full control effect; nearly all actives have a fitted effect of over 40% in size
Target sequence (Q9NUW8 whole entry, looked up): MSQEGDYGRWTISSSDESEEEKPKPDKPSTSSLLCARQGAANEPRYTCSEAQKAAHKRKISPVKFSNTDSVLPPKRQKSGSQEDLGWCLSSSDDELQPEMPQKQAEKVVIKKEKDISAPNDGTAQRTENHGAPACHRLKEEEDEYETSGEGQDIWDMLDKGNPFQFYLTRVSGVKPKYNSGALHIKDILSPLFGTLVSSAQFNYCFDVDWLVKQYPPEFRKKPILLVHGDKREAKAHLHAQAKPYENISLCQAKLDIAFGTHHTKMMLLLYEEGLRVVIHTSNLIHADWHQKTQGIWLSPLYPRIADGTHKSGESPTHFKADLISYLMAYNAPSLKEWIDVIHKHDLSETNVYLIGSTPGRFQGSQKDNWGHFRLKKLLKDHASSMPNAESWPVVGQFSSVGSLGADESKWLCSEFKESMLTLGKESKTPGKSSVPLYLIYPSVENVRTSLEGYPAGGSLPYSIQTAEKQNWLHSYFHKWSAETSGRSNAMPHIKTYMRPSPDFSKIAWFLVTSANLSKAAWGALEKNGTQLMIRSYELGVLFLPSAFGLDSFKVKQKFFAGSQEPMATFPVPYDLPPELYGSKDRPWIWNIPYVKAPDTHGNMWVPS
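Compounds were preincubated with Tdp1 (1 nM final) for 15 min at room temperature before substrate (15 nM final) started a 5 min reaction; beads (10 ug/ml final) were then added for 10 min before AlphaScreen detection.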
TDP1 cell CPT = qHTS for Inhibitors of human tyrosyl-DNA phosphodiesterase 1 (TDP1): qHTS in cells in presence of CPT | actives 12% (n = 420,000) | Potency, µM (highest dose often 46.2 µM), for inactives: at the top dose activity change, negative = growth inhibition, hits mostly inhibitors | AID 686979, 2013 | chicken DT40 Tdp1-/-;hTDP1 cells + 20 nM CPT, ATP luminescence, 48 h; further: potency means the concentration at half of the fitted maximal effect; on the % scale 0 is the no-effect control and ±100 the full control effect; nearly all actives have a fitted effect of over 55% in size
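Chicken DT40 Tdp1-/- cells stably complemented with human TDP1 were seeded at 400 cells/well in medium containing 20 nM camptothecin, exposed to pin-transferred compounds, and grown at 37 °C for at least 48 hr. Viability was read as ATP luminescence.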
TGFb inhibitor = qHTS for Inhibitors of TGF-b. HepG2 CAGA-GFP TGF-b/SMAD3 reporter, GFP fluorescence, 18 h; TGF-beta stimulated, 500 pg/mL final. actives 1.2% (n = 410,000). Potency, µM (highest dose often 46.1 µM), without a hit: at the top dose activity, negative = inhibition, most hits filed as inhibitors. AID 588855, 2011; further: potency means the concentration at half of the fitted maximal effect; on the % scale 0 is the no-effect control and ±100 the full control effect; nearly all actives have a fitted effect of over 65% in size
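HEPG2 CAGA-GFP cells (1000/well, DMEM with 1% FBS) were pre-incubated 2 h at 37 degrees C, given compound by pin tool, then stimulated with TGF-beta at 500 pg/mL final for 18 h before per-cell GFP fluorescence imaging.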
HepG2 tox = qHTS for Inhibitors of TGF-b: Cytotox Counterscreen; HepG2 CAGA-GFP viability, ATP luminescence, 18 h; Potency, µM (doses to about 46.1 µM), for the others: at the highest dose activity change, negative = cytotoxicity, hits mostly cytotoxic; actives 0.76% (n = 410,000); further: potency means the concentration at half of the fitted maximal effect
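CellTiter-Glo luminescence gave cytotoxicity after 18 hours at 37 degrees C. The cells were HepG2 CAGA-GFP in 1% FBS DMEM, stimulated with 500 pg/mL TGF-beta after compound addition. %Activity was normalised to no-cell wells (complete cell-killing) and DMSO (no toxicity), and curves were fitted and classified.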
IL-1B inflam inh = qHTS for Inhibitors of Inflammasome Signaling: IL-1-beta AlphaLISA Primary Screen; actives 4.7% (n = 360,000); activity change, % at 57.5 µM; AID 743279, 2014; THP-1 LPS/ATP IL-1B secretion, AlphaLISA, 16 h; stronger effect = lower value; in the data active means activity change below about -50%; inconclusive means mostly about -30% to -49%; further: on the % scale 0 is the no-effect control and ±100 the full control effect
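THP-1 cells pretreated 1 hr with compounds (up to 57.5 uM final), then stimulated with LPS (250 ng/mL final) plus ATP (1.25 mM final); secreted IL-1B measured by AlphaLISA after 16 hr, decreased signal indicating inhibition.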
TDP1 cell noCPT = qHTS for Inhibitors of human tyrosyl-DNA phosphodiesterase 1 (TDP1): qHTS in cells in absence of CPT. DT40 Tdp1-/- hTDP1 cells, no CPT, ATP luminescence, 48 h. Potency, µM (doses to about 46.2 µM), without a hit: at the top dose activity change, negative = growth inhibition, most hits filed as inhibitors. actives 15% (n = 420,000). AID 686978, 2013; further: potency means the concentration at half of the fitted maximal effect; on the % scale 0 is the no-effect control and ±100 the full control effect; nearly all actives have a fitted effect of over 55% in size
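Chicken DT40 Tdp1-/- cells complemented with human TDP1, screened without camptothecin (DMSO vehicle only), 400 cells/well. Compounds pin-transferred, cells incubated at 37 °C for at least 48 hr. Growth read as ATP-dependent luminescence (CellTiter-Glo, 30 min at RT).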
* = called active by the depositor; u = inconclusive; x = no result given; [ ] = dose if it differs, or a comment. Rows were chosen to be rich in hits. Some 19% of all compounds tested hit in one or more screens of this group. Unless noted, the call rests on the fitted dose curve; in most records, active means well fitted curve in the direction sought with a large enough effect; inconclusive means small, poorly fitted or top-dose-only effect, or another doubt; inactive means no such curve, though single readings can be large; an effect the other way counts as inactive or inconclusive.

SMILES	TDP1 inh	TDP1 cell CPT	TGFb inhibitor	HepG2 tox	IL-1B inflam inh	TDP1 cell noCPT
CC(=O)Nc1cc(-c2ccc(C(=O)NC3CC3)cc2)cn2c(-c3ccc(F)c(Cl)c3)cnc12	x	u	u	-6.6%	-12.4	14.6µM*
NC(=O)Cc1cccc(C(=O)c2ccccc2)c1N	x	-13.5%	x	x	x	u
COC(=O)C1=C(c2ccc(F)cc2OCc2ccccc2)C[C@@H]2CC[C@H]1N2C(=O)NCc1ccc(Br)cc1	1.2%	u	-1.3%	10.1%	-59.7*	14.6µM*
Cc1c(C)c2c(c(C)c1OC(=O)CCC(=O)OCCO)CC[C@@](C)(CCC[C@H](C)CCC[C@H](C)CCCC(C)C)O2	x	10.6µM*	x	x	x	u
COc1ccc2[nH]cc(CCN=C(NC(=O)c3ccccc3OC)Nc3nc(C)cc(C)n3)c2c1	7.1%	x	u	-22.9%	x	x
CCc1ccc2nc(N3CCC(C(=O)N4CCC5(CC4)OCCO5)CC3)sc2c1	6.2%	11.6µM*	-19.1%	-31.7%	-24.7	16.4µM*
CC(CCC(=O)O)C1CCC2C3C(=O)C[C@@H]4CC(=O)CC[C@@]4(C)C3CC(=O)[C@]12C (stereo partly drawn)	15.2%	x	x	x	x	x
Cn1c(CN2CCN(C(=O)COc3ccccc3)CC2)nc2cc([N+](=O)[O-])ccc21	-1.1%	u	u	-25.0%	21.9	u
O=c1c(O)c(-c2ccc(O)c(O)c2)oc2c(O)c(O)cc(O)c12	-6.8%[56.1 µM]	18.4µM*	x	x	x	u
C#Cc1cccc2c1c(C(=O)c1ccc(Cn3c(C)nc4cnccc43)c(F)c1)cn2C(=O)N(C)C	11.5%	x	x	x	x	x
COC(=O)C1=C(c2ccc(F)cc2OCc2ccccc2)C[C@@H]2CC[C@H]1N2C(=O)NCc1cccc(C(F)(F)F)c1	0.2%	u	-4.5%	-20.9%	-59.3*	18.4µM*
COC(=O)C1=C(c2ccc(S(C)(=O)=O)cc2)C[C@@H]2CC[C@H]1N2C(=O)N1CCCC1	x	-16.5%	12.0%	-7.1%	-17.2	3.6%
Cc1ccc(NC(=O)c2cn(CCC#N)nc2-c2ccc3c(c2)OCCO3)c([N+](=O)[O-])c1	0.6%	u	5.1%	-0.1%	-12.2	6.51µM*
CCCCCCC(C)OC(=O)COc1ccc(Cl)cc1Cl (stereo not drawn)	7.3%[56.1 µM]	18.4%	x	x	x	15.4%
CCOc1ccc2c3c1O[C@H]1[C@@H](O)C=C[C@H]4[C@@H](C2)N(C)CC[C@@]341	x	-21.9%	x	x	x	u
CC(=O)OC(C)(C)/C=C/C(=O)C(C)(O)C1C(O)CC2(C)C3CC=C4C(CC(O)C(=O)C4(C)C)C3(C)C(=O)CC12C (stereo not drawn)	x	0.0259µM*	u	17.2%	-98.8*	0.0164µM*
O=C(c1cccn2c(=O)c3cc(Br)ccc3nc12)N1CCC2(CC1)OCCO2	-8.0%	-8.1%	-3.1%	-14.6%	-5.8	-7.4%
CCOP(=S)(OCC)SCCSCC	-8.6%	-13.8%	-1.3%	-2.2%	22.2	-8.2%
C=CCC1=C(C)C(OC(=O)C2C(C=C(C)C)C2(C)C)CC1=O (stereo not drawn)	x	u	x	x	x	24.3µM*
CC[C@@]1(O)C(=O)OCc2c1cc1n(c2=O)Cc2cc3c(NC(=O)CN)cccc3nc2-1	6.2%	0.231µM*	u	-54.9%	u	0.411µM*
C[C@@H]1O[C@H](C[N+](C)(C)C)C[C@H]1O	7.2%	x	x	x	x	x
O=c1[nH]c(Cl)ccc1CN1CCOCC1	-11.8%	-2.2%	0.9%	0.7%	13.8	6.0%
ClC(Cl)(Cl)Cl	7.6%	-1.5%	x	x	x	-5.9%
CCCSc1nc2ccccc2c(=O)n1-c1ccccc1OC	-5.7%[12.3 µM]	u	u	-19.8%	x	20.6µM*
CCCC[C@H]1C(=O)O[C@H](C)[C@H](NC(=O)c2cccc(NC=O)c2OC)C(=O)O[C@@H](C)[C@@H]1OC(=O)CC(C)C	12.8%	u	x	x	x	6.75µM*
SMILES	TDP1 inh	TDP1 cell CPT	TGFb inhibitor	HepG2 tox	IL-1B inflam inh	TDP1 cell noCPT
CC(=O)OC1CC2C(C)(C)C(O)C=C[C@@]2(C)C2CC[C@]3(C)C(=CC(=O)OC3c3ccoc3)[C@]12C (stereo partly drawn)	5.3%	-2.7%	x	x	x	-27.4%
CCCCCn1c(=O)c(C(=O)Nc2nc3ccccc3[nH]2)c(O)c2ccccc21	x	2.91µM*	-11.1%	-63.1%	14.7	5.17µM*
C[C@]12O[C@H](C[C@]1(O)CO)n1c3ccccc3c3c4c(c5c6ccccc6n2c5c31)CNC4=O	x	0.299µM*	x	x	x	0.376µM*
CC12C=CC(=O)C=C1CC(O)C1C2CCC2(C)C1CCC2(C)O (stereo not drawn)	x	6.1%	9.5%	11.4%	4.0	-13.3%
COC(=O)C(N)CCCN=C(N)N[N+](=O)[O-] (stereo not drawn)	9.5%[56.1 µM]	x	x	x	x	x
CN1CCc2cc3c(c4c2[C@H]1Cc1ccccc1-4)OCO3	20.7%	x	x	x	x	x
O=C1CC[C@@]2(O)[C@H]3Cc4ccc(O)c5c4[C@@]2(CCN3CC2CC2)[C@@H]1O5	13.2%[56.1 µM]	12.0%	x	x	x	-7.3%
Cc1ccc2c(c1)C1CN(C)CCC1N2C(=O)Cn1cnc2c1c(=O)n(C)c(=O)n2C (stereo not drawn)	1.1%	-4.6%	2.4%	2.3%	21.0	-35.5%
Nc1ccc(Oc2ccc(N)cc2)cc1	18.9%	x	x	x	x	x

Compound activity (PubChem)
